# Data as given in ChEMBL document CHEMBL1157539, “Thousands of chemical starting points for antimalarial lead identification” (Nature, 2010).
# Legend:
# Type in all cases: functional
# Plasmodium falciparum [1] = assay: GSK_TCMDC: Inhibition of Plasmodium falciparum 3D7 in whole red blood cells, using parasite LDH activity as an index of growth. Test compounds present at 2uM
# Plasmodium falciparum [2] = assay: GSK_TCMDC: Inhibition of Plasmodium falciparum Dd2 in whole red blood cells, using parasite LDH activity as an index of growth. Test compounds present at 2uM
# HepG2 = assay: GSK_TCMDC: Percent inhibition of human HepG2 cell line. Test compounds present at 10uM.
structure (smiles),measurement,setting,value
Cc1cc(=O)c(-c2ccc(Oc3ccc(Cl)cc3Cl)cc2)c(C)[nH]1,Inhibition,Plasmodium falciparum [1],93%
same,Inhibition,Plasmodium falciparum [2],73%
same,Inhibition,HepG2,0%
O=C(O)C(F)(F)F.c1cnc2ccc(NCc3ccc(-c4ccc(CNC5CCCC5)cc4)cc3)cc2c1,Inhibition,Plasmodium falciparum [1],97%
same,Inhibition,Plasmodium falciparum [2],21%
same,Inhibition,HepG2,27%
c1cncc(CN2CCCN(c3ccc4c(c3)CCN(Cc3ccc(-c5ncc[nH]5)cc3)CC4)CC2)c1,Inhibition,Plasmodium falciparum [1],99%
same,Inhibition,Plasmodium falciparum [2],33%
same,Inhibition,HepG2,7%
CN1CCN(CC(=O)Nc2cccc(-c3cccc(-c4nc5cc(F)ccc5[nH]4)c3)c2)CC1,Inhibition,Plasmodium falciparum [1],100%
same,Inhibition,Plasmodium falciparum [2],98%
same,Inhibition,HepG2,16%
Oc1ccc(-c2ccccc2)cc1CN1CCCCC1,Inhibition,Plasmodium falciparum [1],93%
same,Inhibition,Plasmodium falciparum [2],70%
same,Inhibition,HepG2,3%
COc1ccc(-c2nc(NCc3ccccc3)c3cc(OC)c(OC)cc3n2)cc1,Inhibition,Plasmodium falciparum [1],100%
same,Inhibition,Plasmodium falciparum [2],100%
same,Inhibition,HepG2,15%
C=C1N(C)c2cc([N+](=O)[O-])c(N)cc2C1(C)C,Inhibition,Plasmodium falciparum [1],98%
same,Inhibition,Plasmodium falciparum [2],83%
same,Inhibition,HepG2,22%
Cc1cc(-c2cc(Cl)ccc2Cl)no1,Inhibition,Plasmodium falciparum [1],96%
same,Inhibition,Plasmodium falciparum [2],97%
same,Inhibition,HepG2,36%
O=c1cc(NCCCNCc2cc(F)cc(C(F)(F)F)c2)[nH]c2ccccc12,Inhibition,Plasmodium falciparum [1],92%
same,Inhibition,Plasmodium falciparum [2],15%
same,Inhibition,HepG2,0%
CC(C)c1ccc(NC(=O)c2cccc(CN3CCCN(CC4CCCCC4)CC3)c2)cc1.O=C(O)C(F)(F)F,Inhibition,Plasmodium falciparum [1],85%
same,Inhibition,Plasmodium falciparum [2],59%
same,Inhibition,HepG2,62%
Cl.NC(=O)c1cccc(Nc2nccc(Nc3ccc(Oc4ccc5ccccc5c4)cc3)n2)c1,Inhibition,Plasmodium falciparum [1],96%
same,Inhibition,Plasmodium falciparum [2],31%
same,Inhibition,HepG2,15%
COc1ccc2c(N/N=C/c3ccc([N+](=O)[O-])cc3)ccnc2c1,Inhibition,Plasmodium falciparum [1],100%
same,Inhibition,Plasmodium falciparum [2],98%
same,Inhibition,HepG2,0%
O=C(O)c1cc(C(F)(F)F)co1,Inhibition,Plasmodium falciparum [1],96%
same,Inhibition,Plasmodium falciparum [2],19%
same,Inhibition,HepG2,0%
COc1ccc(CCNCCCCCCNCCc2ccc(Cl)c(Cl)c2)cc1OC.Cl,Inhibition,Plasmodium falciparum [1],100%
same,Inhibition,Plasmodium falciparum [2],10%
same,Inhibition,HepG2,59%
O=C(NCCN1CCOCC1)c1ccc(-c2ccc(CNCCCc3ccccc3)cc2)nc1.O=C(O)C(F)(F)F,Inhibition,Plasmodium falciparum [1],97%
same,Inhibition,Plasmodium falciparum [2],10%
same,Inhibition,HepG2,0%
CC12CN3CC(C)(CN(C1)C3c1cc(Br)ccc1O)C2O (stereo not drawn),Inhibition,Plasmodium falciparum [1],98%
same,Inhibition,Plasmodium falciparum [2],2%
same,Inhibition,HepG2,5%
N#Cc1ccc(C=NNc2nc3ccccc3[nH]2)cc1,Inhibition,Plasmodium falciparum [1],100%
same,Inhibition,Plasmodium falciparum [2],71%
same,Inhibition,HepG2,0%
Cc1nc2ccccc2c(O)c1-c1ccc(Cl)cc1,Inhibition,Plasmodium falciparum [1],93%
same,Inhibition,Plasmodium falciparum [2],91%
same,Inhibition,HepG2,0%
Cc1ccoc1C(=O)Nc1cccc(-c2cccc(-c3nc4cccc(C)c4[nH]3)c2)c1,Inhibition,Plasmodium falciparum [1],100%
same,Inhibition,Plasmodium falciparum [2],79%
same,Inhibition,HepG2,17%
O=C(NCCN1CCC(c2ncc(-c3ccccc3)o2)CC1)c1ccc(NC(=O)c2ccc(Cl)cc2)cc1,Inhibition,Plasmodium falciparum [1],100%
same,Inhibition,Plasmodium falciparum [2],80%
same,Inhibition,HepG2,32%
NC1CCN(Cc2ccc(-c3cccc(-c4nc5ccccc5[nH]4)c3)cc2)C1.O=C(O)C(F)(F)F (stereo not drawn),Inhibition,Plasmodium falciparum [1],98%
same,Inhibition,Plasmodium falciparum [2],0%
same,Inhibition,HepG2,19%
COc1cc2nc(N(C)CC3COc4ccccc4O3)nc(N)c2cc1OC.Cl (stereo not drawn),Inhibition,Plasmodium falciparum [1],94%
same,Inhibition,Plasmodium falciparum [2],26%
same,Inhibition,HepG2,11%
CCc1cc(NC2CCN(C)CC2)nc(Nc2ccc(C)cc2)n1,Inhibition,Plasmodium falciparum [1],95%
same,Inhibition,Plasmodium falciparum [2],11%
same,Inhibition,HepG2,3%
CCCNS(=O)(=O)c1ccc(NC(=O)C(C)Oc2ccc([N+](=O)[O-])cc2)cc1 (stereo not drawn),Inhibition,Plasmodium falciparum [1],100%
same,Inhibition,Plasmodium falciparum [2],37%
same,Inhibition,HepG2,3%
CCN(CCCN1CCCCC1)c1nc(C)cc(Nc2ccc(Cl)cc2)n1,Inhibition,Plasmodium falciparum [1],98%
same,Inhibition,Plasmodium falciparum [2],92%
same,Inhibition,HepG2,30%
Cc1ccc(NC(=O)Nc2ccccc2)cc1-c1ccc(C(=O)Nc2ccncc2)cc1,Inhibition,Plasmodium falciparum [1],99%
same,Inhibition,Plasmodium falciparum [2],52%
same,Inhibition,HepG2,67%
Br.CC1(C)NC(N)=NC(=N)N1OCCc1cccc2ccccc12,Inhibition,Plasmodium falciparum [1],95%
same,Inhibition,Plasmodium falciparum [2],97%
same,Inhibition,HepG2,57%
Cl.N#Cc1ccc(-c2ccc3nc(N4CCCN(C5CCC5)CC4)ccc3c2)cc1,Inhibition,Plasmodium falciparum [1],96%
same,Inhibition,Plasmodium falciparum [2],14%
same,Inhibition,HepG2,36%
Cl.O=S(=O)(c1ccc2ccccc2c1)N1CCCN(Cc2ccc(OCCCN3CCCCC3)cc2)CC1,Inhibition,Plasmodium falciparum [1],98%
same,Inhibition,Plasmodium falciparum [2],11%
same,Inhibition,HepG2,43%
COc1cc2ccccc2c(OC)c1CNCCCCCCNCc1c(OC)cc2ccccc2c1OC.CS(=O)(=O)O,Inhibition,Plasmodium falciparum [1],93%
same,Inhibition,Plasmodium falciparum [2],91%
same,Inhibition,HepG2,100%
Cl.Cn1nc(C(F)(F)F)cc1-c1ccc(C(=O)Nc2ccc3c(c2)CNCC3(C)C)s1,Inhibition,Plasmodium falciparum [1],88%
same,Inhibition,Plasmodium falciparum [2],36%
same,Inhibition,HepG2,10%
